In PubChem BioAssay (EPA / NIEHS) one finds outcome and AC50 data, which are given here for 40 compounds.

Each structure is given as a SMILES string. Calls of active or inactive are those of the source. How the source made its calls: active means hit-call score of the fitted dose curve at least 0.9, where 1 is the maximum; inactive means score below 0.9.

Read-out in this experiment: Cyclin D1 (CCND1), CCND1 (gene 595)
Briefly: LTEA_HepaRG_CCND1: Life Technologies and Expression Analysis (LTEA) Assay for Cyclin D1 (CCND1) using HepaRG (AID 2283451).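 On AC50: TaqMan qRT-PCR transcript level normalised to ACTB GAPDH and POLR2A housekeeping genes.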 The settings on record: mRNA level, 48 h; actives raise or lower the signal. As for the experimental part: LTEA_HepaRG is a cell based, multiplexed-readout assay that uses HepaRG, a human liver cell line, with measurements taken at 48 hours after chemical dosing on a 96-well plate.LTEA_HepaRG_CCND1 is one of 102 assay component(s) measured in the LTEA HepaRG cell culture assay. It is a marker of Cell proliferation, survival, death.Data from the assay component LTEA_HepaRG_CCND1 was analyzed into 1 endpoint. This assay endpoint, LTEA_HepaRG_CCND1, was analyzed with bidirectional fitting relative to DMSO as the negative control and baseline of activity. Using a type of inducible reporter, measures of mRNA induction for gain or loss-of-signal activity can be used to understand regulation of transcription factor activity. To generalize the intended target to other relatable targets, this assay endpoint is annotated to the cell cycle intended target family, where the subfamily is Cell proliferation, survival, death.
A total of 1060 chemcials from the ToxCast library were tested in eight-point concentration-response experiments. Cell culture and cytotoxicity assays were conducted at Thermo Fisher Scientific's Custom Services facility (Madison, WI). A single lot of human HepaRG cells (Thermo Fisher Scientific, Frederick, MD) was used for the cell culture experiments. 96-well format collagen type I coated plates of human HepaRG cells were prepared using established methods. Briefly, cryopreserved HepaRG cells were thawed, plated at a density of approximately 100,000 cells/well in HepaRG Thaw, Plate, and General Purpose media (HPRG770, Thermo Fisher Scientific), and incubated for 48 hours. 0.5% DMSO was selected as vehicle control to balance the requisite need of DMSO in HepaRG cultures to maintain differentiation (for example, baseline metabolism, proportions of hepatocytes vs. cholangiocytes), while enabling further hepatic receptor pathway activation (for example, PXR and CAR) in response to chemical exposure. 48 hours after plating, the culture medium was replaced with HepaRG Serum-Free Incudtion Media. Cells were exposed to each test chemical in duplicate and maintained in CO2 incubators for another 48 hours. Chemical plates were thawed to room temperature and 200x concentrations of treatment groups were prepared. 8-point conentration-reponse curves were made with the highest exposure at 100 uM, followed by half-log dilutions, all in 0.5% DMSO. Each test plate contained variouse controls, induction positive controls (1mM phenobarbital), cytotoxicity positive controls ([…] aflatoxin B1), vehicle controls (0.5% DMSO), and total lysis controls (0.5% DMSO). Cell morphology images were taken using an Essen IncuCyte FLR automated microscope, with six 96-well plates imaged in about 24 minutes. Images were captured and exported and JPEG files. Spent culture media was transfered to black-well plates for the LDH assay, and remaining media was sorted at -80 C for later use. Cells were treated with RLT buffer and frozen until shipped for gene expression analysis. Total RNA was isolated from the cell suspension in 75 uL of Buffer RLT (Qiagen, Germantown, MD 20874) by Quintiles/Expression Analysis (Durham, NC) using a custom isolation procedure. Total RNA from each plate well was transferred to a preamplification plate. Fluidigm's 96.96 Dynamic ArrayTM (Fluidigm, Amsterdam, the Netherlands) technology was used for gene expression analyses by quantitative reverse transcription polymerase chain reaction (qRT-PCR, performed by Quintiles/Expression Analysis, Durham, NC)89. Standard TaqManTM Assays (Applied Biosystems/ThermoFisher Scientific, Foster City, CA) were used to assess the expression of 93 genes selected based on their selectivity and sensitivity to important hepatic receptors known to be modulated by environmental chemicals; importance in human hepatocyte functionality; and hepatotoxicity. […]
For the compound `Cc1cccc([N+](=O)[O-])c1`, the call was inactive.

Usually AC50 stands for the concentration giving half of the maximal activity seen. On to `O=C(O)C(F)(F)C(F)(F)C(F)(F)C(F)(F)C(F)(F)C(F)(F)C(F)(F)C(F)(F)F`, for which the AC50 is 50 µM (active).

Turning to `O=C(O)C(F)(F)C(F)(F)C(F)(F)C(F)(F)C(F)(F)F`, the outcome was inactive.

On to `Clc1ccc(Cl)cc1`, for which the compound was classed as inactive.

`O=S(=O)(O)C(F)(F)C(F)(F)C(F)(F)C(F)(F)C(F)(F)C(F)(F)F`: the compound was classed as inactive.

For the compound `N#Cc1ccc(N(CC(N)=O)CC(F)(F)F)cc1C(F)(F)F`, the call was inactive.

As to `c1ccc(-c2ccccc2)cc1`, the call was inactive.

Take `CC(c1ccc(O)cc1)(c1ccc(O)cc1)c1ccc(O)cc1`: the AC50 is 24.1 µM (active).

Turning to `C=CC(N)=O`, the compound was classed as inactive.

`Oc1ccc(C(c2ccc(O)cc2)(C(F)(F)F)C(F)(F)F)cc1`: the compound was classed as inactive.

For `Oc1ccc(Cl)cc1Cl`, the compound was classed as inactive.

In the case of `Nc1ccc(-c2ccc(N)cc2)cc1`, the call was inactive.

For the compound `CCCCCCCCCc1ccc(O)cc1`, the call was inactive.

Take `CCOC(=O)C(O)(c1ccc(Cl)cc1)c1ccc(Cl)cc1`: the result was inactive.

On to `Cc1cc(O)ccc1Cl`, for which the outcome was inactive.

For `ClC1=C(Cl)[C@]2(Cl)[C@@H]3[C@H]4C[C@H]([C@@H]5O[C@H]45)[C@@H]3[C@@]1(Cl)C2(Cl)Cl`, the compound was called inactive.

In the case of `O=C(NC(=O)c1c(F)cccc1F)Nc1cc(Cl)c(OC(F)(F)C(F)F)c(Cl)c1`, the compound was classed as inactive.

Regarding `O=C(NC(=O)c1cc(F)c(F)cc1Cl)Nc1cc(F)ccc1N1CCC(C(=O)O)CC1`, the result was inactive.

Regarding `C[C@]12CCC(=O)C=C1CC[C@@H]1[C@@H]2CC[C@@]2(C)[C@H]1CC[C@]2(C)O`, the compound was called inactive.

Consider `NS(=O)(=O)C(F)(F)C(F)(F)C(F)(F)C(F)(F)C(F)(F)C(F)(F)C(F)(F)C(F)(F)F`, for which the AC50 is 50 µM (active).

`CN(C)c1nc(=O)n(C2CCCCC2)c(=O)n1C`: the outcome was inactive.

Take `CCCN(CCC)N=O`: the outcome was inactive.

Regarding `CCC(C)(c1ccc(O)cc1)c1ccc(O)cc1`, the result was inactive.

With `Nn1cnnc1`, the compound was classed as inactive.

Take `CC(C)(O)C(=O)Nc1ccc([N+](=O)[O-])c(C(F)(F)F)c1`: the result was inactive.

For `Cc1cc(-c2ccc(N)c(C)c2)ccc1N`, the outcome was inactive.

In the case of `CC(C)C(=O)OCC(C)(C)C(OC(=O)C(C)C)C(C)C` (stereo not given), the compound was called inactive.

For `Cc1cccc(C)c1N`, the result was inactive.

Regarding `Clc1ccc(C(c2ccccc2Cl)C(Cl)(Cl)Cl)cc1` (stereo not given), the compound was classed as inactive.

For `Oc1c(Cl)c(Cl)c(Cl)c(Cl)c1Cl`, the result was inactive.

Turning to `O=NN(c1ccccc1)c1ccccc1`, the call was inactive.

Take `ClC(Cl)=C(c1ccc(Cl)cc1)c1ccc(Cl)cc1`: the result was inactive.

Regarding `Cc1ccccc1[N+](=O)[O-]`, the call was inactive.

Regarding `CCOCCOC(C)=O`, the call was inactive.

`CN(C)CCO`: the compound was classed as inactive.

On to `Clc1ccc(C(Cl)(Cl)Cl)cc1`, for which the compound was classed as inactive.

As to `CCC(C)c1cc([N+](=O)[O-])cc([N+](=O)[O-])c1O` (stereo not given), the AC50 was 11.1 µM (active).

With `CCC(=O)O[C@H]1CC[C@H]2[C@@H]3CCC4=CC(=O)CC[C@]4(C)[C@H]3CC[C@]12C`, the outcome was inactive.

Regarding `Cc1ccc(O)c(C)c1`, the result was inactive.

Regarding `CCSC(=O)N(CC)C1CCCCC1`, the outcome was inactive.
